Measurements reported in PubChem BioAssay AID1986 (Sanford-Burnham Center for Chemical Genomics, 2009).
About 890 (0.31%) of roughly 290,000 compounds were called active. Cut-off read from the data, not from the text of the source: active = inhibition mostly above about 52% (no sharp cut-off); inactive = mostly below about 76%. What follows is part of a selection rich in actives, with near analogues and random picks from the rest.

Test: inhibitors of HIV fusion peptide binding, primary screen, biochemical, uHTS, fluorescence dequenching (AID 1986)
Conditions: cell-free peptide binding, 30 min, stronger effect = higher value
[1] = measured here: repeat confirmation average inhibition, at 18.6 µM

| SMILES | inhibition (at 20 µM) | inhibition [1] |
| --- | --- | --- |
| CC1C/C(=C/c2cccs2)C(=O)/C(=C/c2cccs2)C1 (configuration not stated) | 68.1% (active) | – |
| CC1=CSC2=NC(=O)/C(=C\c3cccn3-c3ccccc3)C(=N)N12 | 8.7% (inactive) | – |
| COc1ccc(CCNC2CC(=O)N(CCc3ccccc3)C2=O)cc1 (configuration not stated) | 0.5% (inactive) | – |
| C=CCNC(=O)N[C@@H](Cc1ccccc1)C(=O)OC | -0.9% (inactive) | – |
| COc1cc(/C=C2\SC(=O)NC2=O)ccc1Oc1ccc([N+](=O)[O-])cn1 | 13.1% (inactive) | – |
| Nc1ccc(Cc2ccc(N)c(C(=O)O)c2)cc1C(=O)O | 5.8% (inactive) | – |
| Cc1cc(C(=O)Nc2cccnc2)cs1 | 0.7% (inactive) | – |
| Cc1ccccc1NC(=O)Cn1c(=O)sc2ccccc21 | -1.5% (inactive) | – |
| O=C(O)c1ccc(-n2cccc2/C=C2/SC(=O)N(CC(=O)N3CCCC3)C2=O)cc1 | 33.4% (inactive) | – |
| Cc1ccc(C)c(NC(=O)CSc2nnc(CNC(=O)c3ccco3)n2C)c1 | -1.8% (inactive) | – |
| Cc1ccc(S(=O)(=O)N/N=C\c2cn(CC(N)=O)c3ccccc23)cc1 | 0.7% (inactive) | – |
| O=C(NC1CC1)C1CCN(C2CCN(C(=O)Cc3ccc4c(c3)OCO4)CC2)CC1 | 0.5% (inactive) | – |
| CCC(=O)OCc1cc2cccc(C)c2[nH]c1=O | -1.9% (inactive) | – |
| Cc1ccc(C(=O)/C=C/c2c[nH]c3ccccc23)cc1 | 2.2% (inactive) | – |
| CN(C)CCNc1oc(-c2ccccc2F)nc1C#N | 0.5% (inactive) | – |
| N/C(Cc1cccc2ccccc12)=N\OC(=O)COc1ccccc1 | 2.3% (inactive) | – |
| COc1ccc(-c2nn(-c3ccccc3)cc2/C=C2/SC(=S)N(CCC(=O)O)C2=O)cc1 | -0.4% (inactive) | – |
| C[C@H]1c2cccc(O)c2C(O)=C2C(=O)[C@]3(O)C(O)=C(C(N)=O)C(=O)[C@@H](N(C)C)[C@@H]3[C@@H](O)[C@@H]21 | 16% (inactive) | – |
| CCOc1ccc(/C=C2\N=C(c3cccs3)OC2=O)cc1OC | 6.4% (inactive) | – |
| COc1ccc(/C=C2\SC(=N)N(c3nccs3)C2=O)cc1OC | 13.9% (inactive) | – |
| Cc1ccc(-c2nn(-c3ccccc3)cc2/C=C/C(=O)O)o1 | 5.9% (inactive) | – |
| C=CCN1C(=O)/C(=C\C=C2\N(C)c3ccccc3C2(C)C)SC1=S | 54.6% (active) | – |

| SMILES | inhibition (at 20 µM) | inhibition [1] |
| --- | --- | --- |
| CCC(C)[C@H](NC(=O)[C@@H]1Cc2c([nH]c3ccccc23)C2c3ccccc3C(=O)N21)C(=O)N1CCC[C@@H]1C(=O)O (some centres not stated) | 6.9% (inactive) | – |
| N#C/C(=C\c1ccc(-c2ccc([N+](=O)[O-])cc2)o1)C(=O)Nc1nc(-c2cccs2)cs1 | -1.7% (inactive) | – |
| O=C1/C(=C/c2ccncc2)SC(=S)N1N1CCOCC1 | -1.3% (inactive) | – |
| N#C/C(=C\c1ccc(C(=O)O)cc1)c1nc2sc3c(c2c(=O)[nH]1)CCCC3 | 103% (active) | – |
| CCOC(=O)c1c(/N=C/C2=C(O)CCCC2=O)sc(C)c1C | 52.3% (active) | – |
| Cc1nnc(NC(=O)C23CC4CC(CC(C4)C2)C3)s1 | 2.2% (inactive) | – |
| O=C1/C(=C\c2ccco2)SC(=S)N1C1CCS(=O)(=O)C1 (configuration not stated) | 40.7% (inactive) | – |
| O=C(O)c1c(Cl)c(Cl)c(Cl)c(Cl)c1C(=O)N1CCOCC1 | 4.1% (inactive) | – |
| CCOc1cc(/C=C2/C(=N)N3N=C(CC)SC3=NC2=O)ccc1OC(=O)c1ccco1 | 12.4% (inactive) | – |
| Cc1oncc1C(=O)NC1CCCCC1 | 0.8% (inactive) | – |
| O=C1S/C(=C\c2ccccc2)C(=O)N1CC(O)Cn1c2ccccc2c2ccccc21 (configuration not stated) | 0.2% (inactive) | – |
| CCCNC(=O)NC(=O)CSc1nnc(C)n1N | 1.6% (inactive) | – |
| CCS(=O)(=O)Nc1cccc(C2=NN(S(C)(=O)=O)C(c3cccs3)C2)c1 (configuration not stated) | 0.5% (inactive) | – |
| CN1CCN(c2ccc(NC(=O)CSc3nnnn3-c3ccccc3F)cc2)CC1 | -0.3% (inactive) | – |
| CCOC(=O)C1CCN(C(=O)Nc2ccc3nc(-c4ccco4)c(-c4ccco4)nc3c2)CC1 | 68.6% (active) | – |
| O=Cc1cn(CCC(=O)O)nc1-c1cccc(Br)c1 | 1.1% (inactive) | – |
| Cc1ccc(SCCNCc2ccco2)cc1 | 0.3% (inactive) | – |
| COc1cccc(OC)c1C(=O)NC(=O)Nc1c(F)c(F)c(F)c(F)c1F | 0.3% (inactive) | – |
| COc1cnc(N(C)C)nc1Sc1cccc(Cl)c1 | 1.2% (inactive) | – |
| CCN1C(=O)/C(=C/c2ccc(N3CCCC3)cc2)NC1=S | 149% (inactive) | – |
| Cc1ccc(NC(=O)CN2C(=O)S/C(=C/c3ccc(-c4cccc(C(=O)O)c4)o3)C2=O)cc1 | 79.5% (active) | – |
| O=C(O)/C=C\C(=O)Nc1ccccc1C(=O)NCc1ccccc1 | -0.8% (inactive) | – |

| SMILES | inhibition (at 20 µM) | inhibition [1] |
| --- | --- | --- |
| Cc1cc(C)c2c(c1)NC(C(=O)O)C1CC=CC21 (configuration not stated) | 60.2% (active) | – |
| CCOC(=O)C1=C(COC(=O)C2(C)CC2(Cl)Cl)NC(=O)NC1c1ccccc1 (configuration not stated) | -1.7% (inactive) | – |
| Oc1c(C(Nc2ccccn2)c2cccnc2)cc(Cl)c2cccnc12 (configuration not stated) | -3.6% (inactive) | – |
| CC(C)(C)n1nnnc1CN1CCN2CCCC2C1 (configuration not stated) | 1.1% (inactive) | – |
| CCOc1ccc(/C=C2/SC(=S)N(C(C(=O)O)c3ccccc3)C2=O)cc1OCC (configuration not stated) | 56.2% (active) | – |
| Cn1c(COc2ccccc2)nnc1SCC(=O)NCc1ccccc1 | -0.1% (inactive) | – |
| CC1=CN2C(=N)/C(=C/c3ccco3)C(=O)N=C2S1 | 7.9% (inactive) | – |
| O=C(OCCN1C(=O)c2cccc3c(N4CCOCC4)ccc(c23)C1=O)c1cccc(Cl)c1 | 151% (inactive) | – |
| CCCCC(CCC(=O)O)(C(=O)OCC)c1csc(Nc2ccc(C)cc2)n1 (configuration not stated) | 13.4% (inactive) | – |
| Cc1cc(/C=C2\SC(=S)N(Cc3ccco3)C2=O)c(C)n1-c1cccnc1 | 53.6% (active) | 94.4% |
| O=C(Nc1nnc(-c2ccco2)s1)C1CC1 | 0.3% (inactive) | – |
| O=C1/C(=C/c2cccc(Br)c2)SC(=S)N1/N=C/c1cc([N+](=O)[O-])ccc1O | 16.7% (inactive) | – |
| COc1cc(/C=C2\N=C(c3ccccc3)OC2=O)ccc1OC(C)=O | 1.1% (inactive) | – |
| CCN1/C(=C\C=C(C(C)=O)C(C)=O)Sc2ccccc21 | 148% (inactive) | – |
| Clc1ccccc1Cn1c(/C=C/c2ccco2)nc2ccccc21 | 54.5% (inactive) | 0.3% |
| O=C(Nc1cccc(Cl)c1)c1cc(N=Nc2ccc([N+](=O)[O-])cc2Cl)ccc1O | 52.8% (active) | – |
| CCN(CC)c1ccc(/C=C/c2cccc[n+]2C)c(OC)c1 | 77.3% (active) | 63.6% |
| Cc1ccc2c(c1C)NC(C(=O)O)C1CC=CC21 (configuration not stated) | 43.9% (inactive) | – |
| COc1ccc(Cc2noc(-c3ccccc3)n2)cc1OC | 61.8% (active) | – |
| CCC1(c2ccccc2)NC(=O)N(CC(=O)Nc2ccccc2N2CCCCC2)C1=O (configuration not stated) | 2.6% (inactive) | – |
| O=C(COC(=O)CCCOc1ccccc1)NNC(=O)c1ccc([N+](=O)[O-])cc1 | -0.7% (inactive) | – |
| CCn1nc([N+](=O)[O-])c(C(C#N)c2nc3ccccc3n2C)c(Cl)c1=O (configuration not stated) | 9.2% (inactive) | – |

| SMILES | inhibition (at 20 µM) | inhibition [1] |
| --- | --- | --- |
| CCOc1cc(/C=C2\C(=N)N3N=C(S(=O)(=O)CC)SC3=NC2=O)ccc1OC(=O)c1ccco1 | 60.6% (active) | – |
| CN1CC=C2C(C#N)=C(N)C(C#N)(C#N)C(Cc3ccccc3)C2C1 (configuration not stated) | 52.9% (active) | – |
| c1ccc2c(c1)nc(CN1CCOCC1)n1c3ccccc3nc21 | 2.2% (inactive) | – |
| O=C1NC(=O)/C(=C/c2ccccc2OCc2ccccc2)S1 | 31.6% (inactive) | – |
| Cc1cc2nc(/C(C#N)=C\c3ccc(-c4ccccc4C(=O)O)o3)[nH]c2cc1C | 135% (inactive) | – |
| Cc1cccc(NC(=O)CN2C(=O)N/C(=C/c3ccc(-c4cccc(C(=O)O)c4C)o3)C2=O)c1 | 28.4% (inactive) | – |
| COc1cc(/C=C2\C(=N)N3N=CSC3=NC2=O)ccc1OS(=O)(=O)c1ccccc1 | 10% (inactive) | – |
| O=C(Nc1ccccc1)c1ccccc1NS(=O)(=O)c1ccc(Cl)s1 | 28.5% (inactive) | – |
| Cn1cnnc1SCC(=O)N1CCc2ccccc21 | -0.4% (inactive) | – |
| COC(=O)c1ccc(=O)c2nc3/c(=C/O)c(O)cc(=O)c3[nH]c12 | 56.3% (active) | – |
| O=C(O)c1c2c(nc3ccccc13)/C(=C/c1ccc(O)cc1)CCC2 | 6.1% (inactive) | – |
| O=C(CC1SC(=O)N(Cc2ccccc2Cl)C1=O)Nc1nccs1 (configuration not stated) | -0.8% (inactive) | – |
| Fc1ccc(OCCCCCCN2CCCC2)cc1 | 0.7% (inactive) | – |
| COc1ccc(-c2nc(N3CCCCCC3)sc2C(=O)c2ccccc2)cc1 | 0.2% (inactive) | – |
| O=C1CCN(Cc2ccccc2)CCN1[C@H](CO)c1ccccc1 | 1.5% (inactive) | – |
| O=C(O)CCN1C(=O)/C(=C\c2ccc(-c3nc4ccccc4s3)o2)SC1=S | 73.9% (active) | – |
| CC(C)c1ccc(N(CC(=O)NCc2ccc(F)cc2)C(=O)c2csnn2)cc1 | -1.1% (inactive) | – |
| CCC1(c2ccccc2)NC(=O)N(CC(=O)Nc2ccc(S(N)(=O)=O)cc2)C1=O (configuration not stated) | 1.2% (inactive) | – |
| Cc1cc(/C=C\c2ccccc2)nc2ccccc12 | 1.2% (inactive) | – |
| CCOC(=O)c1cc(-c2ccc(/C=C3/C(=O)NC(=O)C(C#N)=C3C)o2)ccc1Cl | 65.1% (active) | – |
| CCOc1ccc(/C=C(\C)C(=O)c2c(C)cc(C)[nH]c2=O)cc1 | -0.3% (inactive) | – |
| CC(C)=C1C(=O)NN(c2cccc(Cl)c2)C1=O | 60% (inactive) | 0.7% |
